TEAD-YAP block – TEAD-YAP interaction inhibition, primary screen, TEAD-YAP interaction inhibitor project, luminescence, HEK-TIYL cells; AID 1259422, 2018; TEAD-Gal4/YAP UAS-luciferase luminescence; 1.4% of 640,000 active; inhibition, % at 9.12 µM; in the data active means inhibition above about 32%
MITF primary – MITF inhibitors, primary screen, biochemical, AlphaScreen, human. Microphthalmia-associated transcription factor (Homo sapiens), O75030. AlphaScreen MITF homodimerization, bead proximity signal. inhibition, % at 2.6 µM. 0.91% of 650,000 active. AID 1259374, 2018; in the data active means inhibition above about 50%
GPR151 ag – activators of human GPR151, primary screen, cell-based, PathHunter beta-arrestin, luminescence; G-protein coupled receptor 151 (Homo sapiens), Q8TDV0; 1% of 650,000 active; PathHunter beta-arrestin GPR151 cells; activation, % at 11.2 µM; in the data active means activation above about 4.9%
FBW7 act – FBW7 E3 ligase activators, primary screen, biochemical, AlphaScreen, human; F-box/WD repeat-containing protein 7 (Homo sapiens), Q969H0; AlphaScreen FBW7–phospho-cyclin E peptide binding, activator screen; normalized activity (activation), % at 26.1 µM; 0.13% of 650,000 active; AID 1259310, 2017; in the data active means normalized activity above about 1.9%;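 further: purified mutant Fbw7 with reduced substrate affinity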
GPR151 confirm – GPR151 activators, triplicate retest, confirmation, cell-based, PathHunter beta-arrestin, luminescence; GPR151 PathHunter beta-arrestin cells, 90 min; % of EA-reagent control over plate median; shares compounds with GPR151 ag; 6,700 tested, under 10 active; activation, % at 11.2 µM; AID 1508609, 2020;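 active means mean percent activation across replicates above the confirmation screen cutoff of 4.91%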
GPR119 counter – GPR119 activators in beta-arrestin cells, counter-screen for GPR151 activator project, cell-based, PathHunter beta-arrestin, luminescence, triplicate; shares compounds with GPR151 ag; 90 min; 0 = compound-well median, 100 = enzyme-acceptor control; activation, % at 11.2 µM; 0.3% of 6,700 active;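 active means mean percent activation in the counterscreen above 29.09%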;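 further: counterscreen on off-target GPR119 to flag nonselective hits from the GPR151 activator screen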
Target sequence (Q8TDV5 whole entry, looked up): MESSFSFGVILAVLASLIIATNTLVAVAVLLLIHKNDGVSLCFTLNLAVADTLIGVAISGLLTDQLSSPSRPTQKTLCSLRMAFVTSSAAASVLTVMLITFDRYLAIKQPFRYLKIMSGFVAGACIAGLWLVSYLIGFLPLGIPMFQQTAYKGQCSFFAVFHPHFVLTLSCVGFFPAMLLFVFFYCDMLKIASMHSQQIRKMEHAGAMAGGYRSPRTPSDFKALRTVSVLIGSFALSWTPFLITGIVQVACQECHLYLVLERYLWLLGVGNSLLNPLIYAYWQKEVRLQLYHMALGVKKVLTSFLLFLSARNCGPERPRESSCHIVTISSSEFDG
Hits are given with their value; ! = repeats disagree. Compounds with a hit are over-represented: about 3.5% of the library has one in this group of screens.

`CC(C)Oc1ccccc1NC(=O)c1ccc(Oc2ccccc2)cc1` gave TEAD-YAP block inactive, MITF primary inactive, GPR151 ag inactive and FBW7 act inactive.
For C=CCc1ccccc1OCCOc1ccc([N+](=O)[O-])cc1/C=N/NC(N)=O the results were TEAD-YAP block inactive, MITF primary inactive, GPR151 ag 6.2, FBW7 act inactive, GPR151 confirm inactive and GPR119 counter inactive.
Screening COc1cccc(NC(=O)C2CCCN2S(=O)(=O)c2cccc3cccnc23)c1 (stereo unspecified) returned TEAD-YAP block inactive, MITF primary inactive, GPR151 ag 7.3, FBW7 act inactive, GPR151 confirm inactive and GPR119 counter inactive.
`Cc1ccc(C(C)C)c(Oc2ccc(N3C(=O)C4C5CCC(C5)C4C3=O)cc2)c1` (stereo unspecified) gave TEAD-YAP block inactive, MITF primary inactive, GPR151 ag inactive and FBW7 act inactive.
`CCc1ccc(-c2cc(C(=O)N3CCN(C/C=C/c4ccccc4)CC3)c3ccccc3n2)cc1` gave TEAD-YAP block 47.0, MITF primary inactive, GPR151 ag 5.3, FBW7 act inactive, GPR151 confirm inactive and GPR119 counter inactive.
For CC(=O)Nc1ccc(CN2CCN(c3ccccn3)CC2)cc1 the results were TEAD-YAP block inactive, MITF primary inactive, GPR151 ag inactive and FBW7 act inactive.
COc1ccc(S(=O)(=O)NCc2csc(-c3cccnc3)n2)cc1OC was read as TEAD-YAP block inactive, MITF primary inactive, GPR151 ag 6.5, FBW7 act inactive, GPR151 confirm inactive and GPR119 counter inactive.
Screening CCC1CN(CCC(=O)NCCc2nc3ccccc3[nH]2)Cc2cc(OC)ccc2O1 (stereo unspecified) returned TEAD-YAP block inactive, MITF primary inactive, GPR151 ag 7.0, FBW7 act inactive, GPR151 confirm inactive and GPR119 counter inactive.
`COCC(=O)NCCNc1nc2ccc(OC)cc2cc1C#N` gave TEAD-YAP block inactive, MITF primary inactive, GPR151 ag 7.2, FBW7 act inactive, GPR151 confirm inactive and GPR119 counter inactive.
For O=C(Nc1ccc(-n2ncc3ccc(-c4nn[nH]n4)cc32)cc1)c1ccccc1 the results were TEAD-YAP block inactive, MITF primary inactive, GPR151 ag inactive and FBW7 act inactive.
CCCCc1ccc(NC(=O)c2c(Cl)ccc(Cl)c2OC)cc1 was read as TEAD-YAP block inactive, MITF primary inactive, GPR151 ag inactive and FBW7 act inactive.
For CCOC(=O)CN1C(=O)C(O)(CC(=O)c2ccc(C(C)C)cc2)c2ccccc21 (stereo unspecified) the results were TEAD-YAP block inactive, MITF primary inactive, GPR151 ag inactive and FBW7 act inactive.
Screening CCOCCCNC(=O)C1CCN(C(=O)c2cnn(-c3ccccc3)c2-n2cccc2)CC1 returned TEAD-YAP block inactive, MITF primary inactive, GPR151 ag inactive and FBW7 act inactive.
Screening COc1ccc(Br)cc1C(=O)Nc1cc(-c2nc3ccccc3o2)ccc1Cl returned TEAD-YAP block inactive, MITF primary inactive, GPR151 ag inactive and FBW7 act inactive.
`Cc1ccnc(SCc2nc3ccccn3c2Br)n1` gave TEAD-YAP block inactive, MITF primary inactive, GPR151 ag 14.8, FBW7 act inactive, GPR151 confirm inactive and GPR119 counter inactive.
Cc1ccc(-n2c(C)cc(/C=C(\C#N)C(N)=O)c2C)cc1I was read as TEAD-YAP block inactive, MITF primary inactive, GPR151 ag inactive and FBW7 act inactive.
`O=C(NCC(O)c1ccc(Br)cc1)c1cn(-c2ccc3c(=O)[nH]ccc3c2)nn1` (stereo unspecified) gave TEAD-YAP block inactive, MITF primary inactive, GPR151 ag inactive and FBW7 act inactive.
For Cc1c(Cl)cccc1NC(=O)C1CCC(=O)N1 (stereo unspecified) the results were TEAD-YAP block inactive, MITF primary inactive, GPR151 ag inactive and FBW7 act inactive.
Screening Cc1ccc(C(=O)CCC(=O)Nc2cc(C)[nH]n2)cc1 returned TEAD-YAP block inactive, MITF primary inactive, GPR151 ag inactive and FBW7 act inactive.
Screening CNS(=O)(=O)c1cccc(C(=O)OCC(N)=O)c1 returned TEAD-YAP block inactive, MITF primary inactive, GPR151 ag 8.8, FBW7 act inactive, GPR151 confirm inactive and GPR119 counter inactive.
Cc1ccc2c(c1)C(=O)C(NS(=O)(=O)c1ccc(Cl)cc1)CS2 (stereo unspecified) was read as TEAD-YAP block inactive, MITF primary inactive, GPR151 ag inactive and FBW7 act inactive.
CCN(CC)CCNc1nc2c(c(=O)[nH]c(=O)n2C)n1CC(O)COc1ccc([N+](=O)[O-])cc1 (stereo unspecified) was read as TEAD-YAP block inactive, MITF primary inactive, GPR151 ag inactive and FBW7 act inactive.
For C=CCN1C(=O)/C(=C/c2ccc(Cl)cc2)C(=O)NC1=S the results were TEAD-YAP block inactive, MITF primary inactive, GPR151 ag 15.9, FBW7 act inactive, GPR151 confirm inactive and GPR119 counter inactive.
`Cc1cccc(-n2cc(-c3ccccc3)c3c(NC(C)C)ncnc32)c1` gave TEAD-YAP block inactive, MITF primary inactive, GPR151 ag 5.0, FBW7 act inactive, GPR151 confirm inactive and GPR119 counter inactive.
COc1cccc(CNC(=O)c2cc3ccc(-c4ccncc4)nc3[nH]2)c1 was read as TEAD-YAP block inactive, MITF primary inactive, GPR151 ag 5.2, FBW7 act inactive, GPR151 confirm inactive and GPR119 counter inactive.
Screening Cc1ccc(/C(N)=N/OC(=O)Cc2cccc3ccccc23)cc1 returned TEAD-YAP block inactive, MITF primary inactive, GPR151 ag inactive and FBW7 act inactive.
`O=C(CC(NCc1ccccc1)C(=O)O)Nc1cc(Cl)ccc1Cl` (stereo unspecified) gave TEAD-YAP block inactive, MITF primary inactive, GPR151 ag 7.2, FBW7 act inactive, GPR151 confirm inactive and GPR119 counter inactive.
For CN(CCc1cn[nH]c1)Cc1ccc(OCC(O)CN(C)Cc2ccccc2)cc1 (stereo unspecified) the results were TEAD-YAP block inactive, MITF primary inactive, GPR151 ag inactive and FBW7 act inactive.
Screening CCOC(=O)C1CCN(S(=O)(=O)c2cc3[nH]c(=O)c(=O)[nH]c3cc2C)CC1 returned TEAD-YAP block inactive, MITF primary inactive, GPR151 ag 5.2, FBW7 act inactive, GPR151 confirm inactive and GPR119 counter inactive.
